D1 allo mod: D1 dopamine receptor (human) allosteric modulation | P21728 | HEK293 D1, CRE-luciferase, dopamine EC30 potentiation; actives deviate in either direction | B-score at 10 µM | 58,000 compounds, 5.9% hits | AID 641;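 active = luminescence count or its row- and column-corrected plate score outside the 99.7% band of the plate's sample wells, on either side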
Candida biofilm: kills Candida albicans biofilms; C. albicans biofilm + clotrimazole, Alamar Blue; inhibition, % at 6 µM; 85,000 compounds, 0.14% hits; AID 834;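 active = inhibition above 20%; inactive = inhibition below 20%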;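 note: preformed 24 hr biofilms exposed to compound for 48 hr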
TNAP act DEA: activators of human TNAP at intermediate phosphate acceptor. P05186. purified TNAP, CDP-star luminescence, 100 mM DEA, 30 min; active compounds read high; scale: 0 levamisole-inhibited, 1 vehicle-only enzyme. activation factor at 20 µM. AID 813. 64,000 tested, under 10 active;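 active = activation factor of at least 2 at 20 µM, relative to controls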
HePTP inhibitor: inhibitors of human HePTP phosphatase; 110,000 compounds, 0.64% hits; AID 521; inhibition, % at 20 µM; recombinant HePTP phosphatase activity, OD absorbance; in the data active = inhibition above about 50%
FXIIa inh mix: blocks human factor XIIa in pooled compound mixtures; AID 684; purified FXIIa, fluorogenic substrate; P00748; inhibition, % at 5 µM; 62,000 compounds, 0.2% hits
FXIa inh mix: blocks human factor XIa in pooled compound mixtures; purified FXIa, fluorogenic substrate; inhibition, % at 5 µM; 62,000 compounds, 0.19% hits;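 note: each value is inhibition by a whole ten-compound pool holding the compound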
Target sequence (P03951 19-387 limits assumed): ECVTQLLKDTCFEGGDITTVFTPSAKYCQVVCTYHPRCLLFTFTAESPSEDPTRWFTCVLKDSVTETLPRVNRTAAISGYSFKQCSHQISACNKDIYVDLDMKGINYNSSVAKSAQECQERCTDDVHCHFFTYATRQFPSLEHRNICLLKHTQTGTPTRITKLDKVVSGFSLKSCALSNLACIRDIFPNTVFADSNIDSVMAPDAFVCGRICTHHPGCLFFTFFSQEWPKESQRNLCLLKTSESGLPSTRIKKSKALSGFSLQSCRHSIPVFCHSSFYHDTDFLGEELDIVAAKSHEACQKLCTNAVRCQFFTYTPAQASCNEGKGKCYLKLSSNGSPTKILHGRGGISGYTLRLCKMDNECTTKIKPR
Target sequence (P03951 388-625 limits assumed): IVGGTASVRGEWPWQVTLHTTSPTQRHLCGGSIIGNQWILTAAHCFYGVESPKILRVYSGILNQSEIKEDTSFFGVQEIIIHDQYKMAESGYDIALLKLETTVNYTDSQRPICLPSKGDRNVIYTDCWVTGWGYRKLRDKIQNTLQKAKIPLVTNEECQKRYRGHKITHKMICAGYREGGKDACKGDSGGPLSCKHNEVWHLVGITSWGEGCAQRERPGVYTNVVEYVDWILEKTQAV
D1 mod confirm: D1 receptor (human) allosteric modulation, confirmed; 2,200 compounds, 88% hits; shares compounds with D1 allo mod; luminescence at 10 µM; HEK293 D1 CRE-luciferase, dopamine EC30 potentiation; active compounds read high; AID 642;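 active = luminescence in either of two replicates above the same-plate mean plus 3 SD of the low-dose dopamine control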
D1 no dopamine: secondary test of D1 modulators: activity without dopamine; shares compounds with D1 allo mod; HEK293 D1 CRE-luciferase, luminescence, no dopamine; active compounds read high; luminescence at 10 µM; 1,900 compounds, 0.8% hits; in the data active = luminescence above about 3900
Isoprot counter: counter-screen for D1 modulators: isoproterenol response in HEK293 cells. shares compounds with D1 allo mod. HEK293 D1 CRE-luciferase, isoproterenol EC30 counter-screen; active compounds read high. luminescence at 10 µM. 2,200 compounds, 63% hits. AID 647;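 active = luminescence in either replicate above plate mean of wells with a partly effective reference agonist dose plus 3 SD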;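 note: isoproterenol raises cAMP through native beta-adrenoceptor Gs so signal bypasses D1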
Of the large screens only hits and unclear results are named; the others gave an inactive call (follow-up assays come after a bar, where shown). The full list was thinned out, with hits kept by preference. Cut-off read from the data, not from the text of the source, unless noted: active = inhibition above about 20% (passing the limit was not always enough); inactive = the rest.

COc1cccc(N2C(=O)NC(=O)/C(=C/c3ccc(Br)s3)C2=O)c1	none (no result: D1 allo mod, Candida biofilm, TNAP act DEA, FXIIa inh mix, FXIa inh mix)
CCn1ncc(C2=NOC(C(=O)Nc3ccc4c(c3)OCO4)C2)c1C (stereo unspecified)	D1 allo mod 4.6 | D1 mod confirm 7668 | D1 no dopamine inactive | Isoprot counter inactive
O=C(CSc1nc2scc(-c3ccco3)c2c(=O)n1-c1ccccc1)N1CCOCC1	none
CCCCCCSc1nc2c(c(=O)[nH]c(=O)n2C)n1C	none
Cc1noc(C)c1CSc1nnc(-c2c[nH]c3ccccc23)n1-c1ccc(Cl)cc1	none (no result: D1 allo mod)
O=C(c1ccc(S(=O)(=O)N2CCOCC2)cc1)N1CCN(c2ccc(F)cc2)CC1	D1 allo mod 3.3 (no result: FXIIa inh mix, FXIa inh mix) | D1 mod confirm inactive | D1 no dopamine inactive | Isoprot counter inactive
CSc1nc(N2CCOCC2)c2ccccc2n1	D1 allo mod 9.4 | D1 mod confirm 16028 | Isoprot counter 2940
Cc1cc(C(=O)NCc2cccnc2)ccc1[N+](=O)[O-]	none (no result: D1 allo mod, Candida biofilm, TNAP act DEA, FXIIa inh mix, FXIa inh mix)
Fc1ccc(-c2cc(C(F)(F)F)nc(NCC3CCCO3)n2)cc1 (stereo unspecified)	D1 allo mod 5.5 | D1 mod confirm 8052 | Isoprot counter inactive
c1ccc(-c2nc(NC3CC3)nc(-n3ccnc3)n2)cc1	D1 allo mod 10.6 | D1 mod confirm 26636 | D1 no dopamine inactive | Isoprot counter 3844
COc1ccc(CN2CCCCC2C(=O)Nc2ccc(OC)c(OC)c2)cc1OC (stereo unspecified)	D1 allo mod 7.19 | D1 mod confirm 14900 | D1 no dopamine inactive | Isoprot counter 3784
CCCCCCn1c(SCCCC)nc2c1c(=O)[nH]c(=O)n2C	D1 allo mod 11 | D1 mod confirm 26000 | D1 no dopamine inactive | Isoprot counter 4836
CC(C)(C)C(=O)COc1cc2oc(=O)c3c(c2cc1Cl)CCC3	none (no result: D1 allo mod, Candida biofilm, TNAP act DEA, FXIIa inh mix, FXIa inh mix)
COc1ccc(C(=O)Nc2sc3c(c2C#N)CC(C)(C)SC3)cc1[N+](=O)[O-]	none (no result: D1 allo mod, Candida biofilm, TNAP act DEA, FXIIa inh mix, FXIa inh mix)
Cc1ccc(O)c(NC(=O)CN2C(=O)c3ccccc3C2=O)c1	none (no result: D1 allo mod, Candida biofilm, TNAP act DEA, FXIIa inh mix, FXIa inh mix)
COc1ccc(-c2nnc(SCC(=O)N3CCCc4ccccc43)o2)cc1OC	D1 allo mod 15.6 (no result: TNAP act DEA, HePTP inhibitor, FXIIa inh mix, FXIa inh mix) | D1 mod confirm 19988 | D1 no dopamine inactive | Isoprot counter 3384
CCOC(=O)N1CCN(C(=O)CCCn2c(=O)[nH]c3ccccc3c2=O)CC1	none
Cc1cc2c(cc1C)N(C(=O)CSc1nncn1C)C(C)(C)c1ssc(=S)c1-2	none (no result: D1 allo mod, TNAP act DEA, HePTP inhibitor, FXIIa inh mix, FXIa inh mix)
COc1cccc(Nc2ncccc2C(=O)NCc2ccccc2)c1	D1 allo mod 11 | D1 mod confirm 21276 | D1 no dopamine inactive | Isoprot counter 4236
CCOc1ccccc1NC(=O)CN(Cc1ccccc1)S(=O)(=O)c1ccccc1	none (no result: D1 allo mod, Candida biofilm, TNAP act DEA, FXIIa inh mix, FXIa inh mix)
FC(F)(F)c1cc(-c2ccccc2)nc(NCC2CCCO2)n1 (stereo unspecified)	none (no result: D1 allo mod, Candida biofilm)
CCOC(=O)c1sc2nc(N3CCCC3)c3c(c2c1N)CC(C)(C)OC3	D1 allo mod 12.7 (no result: Candida biofilm) | D1 mod confirm 21232 | D1 no dopamine inactive | Isoprot counter 5660
COC(=O)c1ccc(CSc2ncnc3c2oc2ccccc23)o1	none
CSc1ncccc1C(=O)OCc1ccccc1F	D1 allo mod 10.1 | D1 mod confirm 16732 | D1 no dopamine inactive | Isoprot counter 3808
Cc1ccc(/C=C/C(=O)c2ccc([N+](=O)[O-])cc2)s1	none (no result: D1 allo mod, Candida biofilm, TNAP act DEA, FXIIa inh mix, FXIa inh mix)
Cc1ccc(-c2nc(NC(=O)CSc3nnc4scc(-c5ccccc5)n34)ns2)cc1	none
N#Cc1c(-c2ccco2)cc(-c2ccccn2)nc1N	D1 allo mod 6.5 | D1 mod confirm 12544 | D1 no dopamine inactive | Isoprot counter 3648
O=S(Cc1ccc(Cl)cc1)CC(O)COc1ccccc1 (stereo unspecified)	none (no result: D1 allo mod, Candida biofilm, TNAP act DEA, FXIIa inh mix, FXIa inh mix)
CCOC(=O)c1cc2c(=O)n3ccccc3nc2n(CCCOC)c1=NC(=O)c1cccnc1	D1 allo mod 3.8 | D1 mod confirm 9344 | D1 no dopamine inactive | Isoprot counter inactive
CCOC(=O)c1cc2c(=O)n3ccccc3nc2n(CC(C)C)c1=NC(=O)c1ccco1	D1 allo mod 8.3 | D1 mod confirm 18960 | D1 no dopamine inactive | Isoprot counter 4124
CCNC(=O)CC1S\C(=N/N=C/C=C/c2ccccc2)NC1=O (stereo unspecified)	none (no result: D1 allo mod, Candida biofilm, TNAP act DEA, FXIIa inh mix, FXIa inh mix)
CCOC(=O)CSc1nc2sc3c(c2c(=O)n1CC)CC(C)(C)OC3	D1 allo mod 5.9 (no result: Candida biofilm) | D1 mod confirm 8088 | D1 no dopamine inactive | Isoprot counter 3620
CCCC(c1nnnn1C1CCCC1)N1CCN(C(=O)c2ccco2)CC1 (stereo unspecified)	D1 allo mod 3.44 | D1 mod confirm inactive | D1 no dopamine inactive | Isoprot counter inactive
C=CCOc1ccc(/C=C/C(=O)c2ccc(F)cc2)cc1OC	none (no result: D1 allo mod, Candida biofilm, TNAP act DEA, FXIIa inh mix, FXIa inh mix)
CC(C)Nc1nc(-c2ccccc2)nc(-n2ccnc2)n1	D1 allo mod 10.6 | D1 mod confirm 23348 | D1 no dopamine inactive | Isoprot counter 3780
CCCC1(c2ccccc2)NC(=O)N(CC(=O)c2[nH]c(C)c(C(=O)OCC)c2C)C1=O (stereo unspecified)	D1 allo mod 7 (no result: Candida biofilm) | D1 mod confirm 8616 | D1 no dopamine inactive | Isoprot counter 3200
Cc1ccc(C(=O)Nc2ccccc2C(=O)O)cc1N	none (no result: D1 allo mod, Candida biofilm, TNAP act DEA, FXIIa inh mix, FXIa inh mix)
CCOc1nc(NCCc2ccc(OC)c(OC)c2)nc(NC(C)(C)CO)n1	D1 allo mod 3.24 | D1 mod confirm 9808 | D1 no dopamine inactive | Isoprot counter inactive
O=c1c2ccccc2nc(SCc2cccc(F)c2)n1Cc1ccco1	D1 allo mod 5.16 | D1 mod confirm 10716 | D1 no dopamine inactive | Isoprot counter inactive
CCc1cc(=O)oc2cc3oc(C)c(C)c3cc12	D1 allo mod 4.46 | D1 mod confirm inactive | D1 no dopamine inactive | Isoprot counter inactive
CCCN1C(=O)c2ccccc2NC1c1ccc(OC)cc1O (stereo unspecified)	D1 allo mod 4.45 | D1 mod confirm inactive | D1 no dopamine inactive | Isoprot counter inactive
CCS(=O)(=O)n1nc(-c2ccc(Cl)cc2)nc1N	D1 allo mod 5 | D1 mod confirm 8932 | D1 no dopamine inactive | Isoprot counter 3060
CCC1=NN(C(=O)c2ccccc2O)C(O)(c2ccncc2)C1 (stereo unspecified)	none (no result: D1 allo mod, Candida biofilm, TNAP act DEA, FXIIa inh mix, FXIa inh mix)
O=C(OCCN1C(=O)c2ccccc2C1=O)c1cc(S(=O)(=O)N2CCOCC2)ccc1Cl	D1 allo mod 3.39 | D1 mod confirm 9076 | D1 no dopamine inactive | Isoprot counter 3280
Cc1cc2ccccc2c(=O)n1CC(=O)NCC(=O)N1CCN(c2ccccc2F)CC1	D1 allo mod 3.4 | D1 mod confirm inactive | D1 no dopamine inactive | Isoprot counter inactive
NC1=NC2(CCC(c3ccccc3)CC2)n2c(nc3ccccc32)N1 (stereo unspecified)	none
NC1=NC(=O)/C(=C/c2cccc(OS(=O)(=O)c3ccc([N+](=O)[O-])cc3)c2)S1	none (no result: D1 allo mod, Candida biofilm, TNAP act DEA, FXIIa inh mix, FXIa inh mix)
c1ccc2c(c1)nc(N1CCOCC1)c1ccccc12	none (no result: D1 allo mod, Candida biofilm, TNAP act DEA, FXIIa inh mix, FXIa inh mix)
c1ccc(-c2nc(-n3ccnc3)nc(-n3ccnc3)n2)cc1	none
